# Results published in PMC7862700, “An all-to-all approach to the identification of sequence-specific readers for epigenetic DNA modifications on cytosine”.
# Key:
# Assay in all cases: DAPPL (digital affinity profiling via proximity ligation, sequencing); 10 mM Tris-HCl pH 7.5, 50 mM NaCl, 1 mM DTT, 4% glycerol, room temperature, 30 min; GST-TFs on glutathione beads, 16-mer random dsDNA library, 0.1% formaldehyde crosslink after washing; high values mean tight binding
# FLI1 = target: T1, FLI1 (Homo sapiens, UniProt Q01543 1-452); details: protein: recombinant; tags: N-terminal GST; dsDNA, one strand shown
# T1 sequence: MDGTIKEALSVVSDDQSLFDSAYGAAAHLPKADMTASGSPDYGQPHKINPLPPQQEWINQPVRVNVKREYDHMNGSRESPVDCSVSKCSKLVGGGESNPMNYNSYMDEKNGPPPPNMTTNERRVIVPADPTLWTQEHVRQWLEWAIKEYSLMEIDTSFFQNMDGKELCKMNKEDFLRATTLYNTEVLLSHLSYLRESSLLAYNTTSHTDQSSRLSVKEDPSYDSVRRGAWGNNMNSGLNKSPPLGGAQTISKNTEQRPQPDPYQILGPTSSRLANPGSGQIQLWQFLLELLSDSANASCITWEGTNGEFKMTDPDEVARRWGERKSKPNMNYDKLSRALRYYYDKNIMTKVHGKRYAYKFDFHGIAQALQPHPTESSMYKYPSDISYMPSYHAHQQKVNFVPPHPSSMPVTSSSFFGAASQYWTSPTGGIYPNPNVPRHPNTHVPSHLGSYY
# Method in brief: (§1)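 A tag-only sample was pooled with DNA-barcoded human transcription factors that had been expressed in yeast as GST fusions and captured on glutathione beads. The pools were incubated for 30 min at room temperature with 200 nmole of a random double-stranded 16-mer DNA library in Tris/NaCl/DTT/glycerol buffer, then washed, crosslinked with 0.1% formaldehyde, proximity-ligated (BsaI/T4 ligase, 1 h, 37 °C), PCR-amplified and sequenced on an Illumina NextSeq500. Binding signal is each hexamer's read frequency for a factor divided by its frequency for the tag-only sample.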
# ELK1 = target: T2, ELK1 (Homo sapiens, UniProt P19419 1-428); details: protein: recombinant; tags: N-terminal GST; dsDNA, one strand shown
# T2 sequence: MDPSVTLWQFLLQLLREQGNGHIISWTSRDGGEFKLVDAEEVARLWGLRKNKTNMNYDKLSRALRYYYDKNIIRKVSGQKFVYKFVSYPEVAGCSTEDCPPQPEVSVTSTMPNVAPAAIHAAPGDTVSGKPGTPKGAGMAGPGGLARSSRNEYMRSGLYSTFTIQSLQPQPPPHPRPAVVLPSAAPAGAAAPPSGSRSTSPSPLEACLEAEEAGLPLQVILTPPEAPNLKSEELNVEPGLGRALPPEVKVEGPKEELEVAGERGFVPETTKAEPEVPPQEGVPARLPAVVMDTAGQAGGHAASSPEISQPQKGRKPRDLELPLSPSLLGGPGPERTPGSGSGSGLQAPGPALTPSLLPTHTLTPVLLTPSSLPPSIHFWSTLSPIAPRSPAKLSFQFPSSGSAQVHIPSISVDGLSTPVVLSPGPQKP
# Method in brief: as §1
# GABPA = target: T3, GABPA (Homo sapiens, UniProt Q06546 1-454); details: protein: recombinant; tags: N-terminal GST; dsDNA, one strand shown
# T3 sequence: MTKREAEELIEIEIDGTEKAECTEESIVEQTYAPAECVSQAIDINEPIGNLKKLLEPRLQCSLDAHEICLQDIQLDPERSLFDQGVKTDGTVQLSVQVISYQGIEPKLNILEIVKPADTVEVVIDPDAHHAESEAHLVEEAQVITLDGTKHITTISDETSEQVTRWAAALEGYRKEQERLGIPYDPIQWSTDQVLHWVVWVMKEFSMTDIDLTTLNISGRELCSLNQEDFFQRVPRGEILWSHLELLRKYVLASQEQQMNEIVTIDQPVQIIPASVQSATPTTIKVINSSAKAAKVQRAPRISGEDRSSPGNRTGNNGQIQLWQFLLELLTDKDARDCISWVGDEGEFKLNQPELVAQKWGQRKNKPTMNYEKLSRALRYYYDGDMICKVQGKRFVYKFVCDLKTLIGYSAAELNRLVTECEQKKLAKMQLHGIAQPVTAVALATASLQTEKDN
# Method in brief: as §1
# ERG = target: T4, ERG (Homo sapiens, UniProt P11308 1-479); details: protein: recombinant; tags: N-terminal GST; dsDNA, one strand shown
# T4 sequence: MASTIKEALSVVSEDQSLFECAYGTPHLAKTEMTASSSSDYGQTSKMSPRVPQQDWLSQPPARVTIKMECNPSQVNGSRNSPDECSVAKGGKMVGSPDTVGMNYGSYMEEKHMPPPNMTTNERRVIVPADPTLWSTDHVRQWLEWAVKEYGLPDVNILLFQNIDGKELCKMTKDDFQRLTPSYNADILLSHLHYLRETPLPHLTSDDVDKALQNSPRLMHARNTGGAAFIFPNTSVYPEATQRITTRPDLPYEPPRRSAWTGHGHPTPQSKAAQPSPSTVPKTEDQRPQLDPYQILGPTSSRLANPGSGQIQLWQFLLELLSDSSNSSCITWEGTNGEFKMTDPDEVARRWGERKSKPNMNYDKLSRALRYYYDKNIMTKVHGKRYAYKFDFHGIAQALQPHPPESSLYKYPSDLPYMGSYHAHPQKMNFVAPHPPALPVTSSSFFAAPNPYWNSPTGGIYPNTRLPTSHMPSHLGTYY
# Method in brief: as §1
# ELF1 = ELF1 (Homo sapiens, UniProt P32519 1-619); details: protein: recombinant; tags: N-terminal GST; dsDNA, one strand shown
# ELF1, sequence (P32519 whole entry): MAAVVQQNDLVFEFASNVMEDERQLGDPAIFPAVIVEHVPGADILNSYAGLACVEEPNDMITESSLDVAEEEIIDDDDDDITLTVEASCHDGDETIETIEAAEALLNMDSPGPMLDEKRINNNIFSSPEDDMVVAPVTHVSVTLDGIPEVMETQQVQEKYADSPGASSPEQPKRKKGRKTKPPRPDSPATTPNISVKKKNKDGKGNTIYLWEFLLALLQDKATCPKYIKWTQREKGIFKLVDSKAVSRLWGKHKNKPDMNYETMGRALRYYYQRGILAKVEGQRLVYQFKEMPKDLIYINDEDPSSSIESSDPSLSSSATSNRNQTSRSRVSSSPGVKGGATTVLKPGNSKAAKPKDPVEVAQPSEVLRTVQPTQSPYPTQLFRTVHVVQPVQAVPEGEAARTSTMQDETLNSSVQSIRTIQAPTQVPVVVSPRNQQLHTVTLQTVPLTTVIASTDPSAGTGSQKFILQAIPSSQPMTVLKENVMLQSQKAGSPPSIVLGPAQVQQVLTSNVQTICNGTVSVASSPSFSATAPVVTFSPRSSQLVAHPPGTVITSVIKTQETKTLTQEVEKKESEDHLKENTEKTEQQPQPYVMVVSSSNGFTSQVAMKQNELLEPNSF
# Method in brief: as §1
# EHF = target: T5, EHF (Homo sapiens, UniProt Q9NZC4 1-300); details: protein: recombinant; tags: N-terminal GST; dsDNA, one strand shown
# T5 sequence: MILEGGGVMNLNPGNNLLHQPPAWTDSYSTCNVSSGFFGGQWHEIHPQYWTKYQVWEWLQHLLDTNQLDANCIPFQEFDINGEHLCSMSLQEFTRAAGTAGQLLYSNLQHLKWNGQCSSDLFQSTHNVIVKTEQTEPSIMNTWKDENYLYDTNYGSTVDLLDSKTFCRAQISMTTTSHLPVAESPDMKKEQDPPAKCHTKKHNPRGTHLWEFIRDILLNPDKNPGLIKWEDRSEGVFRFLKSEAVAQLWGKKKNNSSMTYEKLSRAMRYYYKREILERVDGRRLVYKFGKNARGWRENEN
# Method in brief: as §1
# SPI1 = SPI1 (Homo sapiens, UniProt P17947 1-270); details: protein: recombinant; tags: N-terminal GST; dsDNA, one strand shown
# Method in brief: as §1
# SPIB = SPIB (Homo sapiens, UniProt Q01892 1-262); details: protein: recombinant; tags: N-terminal GST; dsDNA, one strand shown
# SPIB, sequence (Q01892 whole entry): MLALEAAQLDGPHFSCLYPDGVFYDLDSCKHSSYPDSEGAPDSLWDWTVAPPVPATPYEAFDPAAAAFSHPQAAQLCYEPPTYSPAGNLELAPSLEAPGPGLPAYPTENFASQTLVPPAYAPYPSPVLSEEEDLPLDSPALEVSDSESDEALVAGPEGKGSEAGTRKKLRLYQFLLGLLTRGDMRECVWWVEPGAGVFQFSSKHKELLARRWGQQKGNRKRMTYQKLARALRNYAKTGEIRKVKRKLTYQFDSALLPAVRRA
# Method in brief: as §1
# ELK3 = target: T6, ELK3 (Homo sapiens, UniProt P41970 1-407); details: protein: recombinant; tags: N-terminal GST; dsDNA, one strand shown
# T6 sequence: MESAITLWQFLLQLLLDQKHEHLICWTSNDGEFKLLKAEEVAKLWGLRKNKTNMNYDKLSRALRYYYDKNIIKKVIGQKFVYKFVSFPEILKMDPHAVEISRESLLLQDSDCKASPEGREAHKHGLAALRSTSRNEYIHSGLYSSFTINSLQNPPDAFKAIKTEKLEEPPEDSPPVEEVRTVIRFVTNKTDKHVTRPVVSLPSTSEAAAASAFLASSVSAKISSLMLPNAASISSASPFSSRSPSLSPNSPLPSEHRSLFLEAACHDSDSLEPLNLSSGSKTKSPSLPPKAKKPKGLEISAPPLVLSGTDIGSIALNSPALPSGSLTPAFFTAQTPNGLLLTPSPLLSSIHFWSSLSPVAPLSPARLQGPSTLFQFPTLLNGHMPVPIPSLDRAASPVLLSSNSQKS
# Method in brief: as §1
# FEV = target: T7, FEV (Homo sapiens, UniProt Q99581 1-238); details: protein: recombinant; tags: N-terminal GST; dsDNA, one strand shown
# T7 sequence: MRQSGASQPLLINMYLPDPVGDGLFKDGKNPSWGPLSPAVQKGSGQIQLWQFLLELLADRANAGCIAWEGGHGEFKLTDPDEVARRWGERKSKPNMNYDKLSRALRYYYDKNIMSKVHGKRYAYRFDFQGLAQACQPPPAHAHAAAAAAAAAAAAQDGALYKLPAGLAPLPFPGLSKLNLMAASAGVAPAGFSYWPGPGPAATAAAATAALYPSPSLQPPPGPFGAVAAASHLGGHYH
# Method in brief: as §1
# ETV5 = ETV5 (Homo sapiens, UniProt P41161 1-510); details: protein: recombinant; tags: N-terminal GST; dsDNA, one strand shown
# ETV5, sequence (P41161 whole entry): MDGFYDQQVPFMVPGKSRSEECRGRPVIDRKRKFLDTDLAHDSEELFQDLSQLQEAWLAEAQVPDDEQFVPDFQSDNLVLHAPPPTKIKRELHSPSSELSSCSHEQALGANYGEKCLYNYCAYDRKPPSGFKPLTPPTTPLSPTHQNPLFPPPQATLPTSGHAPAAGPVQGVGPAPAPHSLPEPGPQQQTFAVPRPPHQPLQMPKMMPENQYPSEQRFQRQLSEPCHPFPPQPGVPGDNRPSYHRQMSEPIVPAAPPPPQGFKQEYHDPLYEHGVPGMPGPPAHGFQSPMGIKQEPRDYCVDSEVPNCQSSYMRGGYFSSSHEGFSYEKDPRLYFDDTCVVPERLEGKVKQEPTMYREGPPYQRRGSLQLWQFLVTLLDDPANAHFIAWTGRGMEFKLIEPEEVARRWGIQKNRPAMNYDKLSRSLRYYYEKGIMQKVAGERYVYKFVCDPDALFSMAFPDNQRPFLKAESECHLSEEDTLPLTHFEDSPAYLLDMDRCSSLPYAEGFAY
# Method in brief: as §1
# HSF1 = HSF1 (Homo sapiens, UniProt Q00613 1-529); details: protein: recombinant; tags: N-terminal GST; chain copies: 3; dsDNA, one strand shown
# HSF1, sequence (Q00613 whole entry): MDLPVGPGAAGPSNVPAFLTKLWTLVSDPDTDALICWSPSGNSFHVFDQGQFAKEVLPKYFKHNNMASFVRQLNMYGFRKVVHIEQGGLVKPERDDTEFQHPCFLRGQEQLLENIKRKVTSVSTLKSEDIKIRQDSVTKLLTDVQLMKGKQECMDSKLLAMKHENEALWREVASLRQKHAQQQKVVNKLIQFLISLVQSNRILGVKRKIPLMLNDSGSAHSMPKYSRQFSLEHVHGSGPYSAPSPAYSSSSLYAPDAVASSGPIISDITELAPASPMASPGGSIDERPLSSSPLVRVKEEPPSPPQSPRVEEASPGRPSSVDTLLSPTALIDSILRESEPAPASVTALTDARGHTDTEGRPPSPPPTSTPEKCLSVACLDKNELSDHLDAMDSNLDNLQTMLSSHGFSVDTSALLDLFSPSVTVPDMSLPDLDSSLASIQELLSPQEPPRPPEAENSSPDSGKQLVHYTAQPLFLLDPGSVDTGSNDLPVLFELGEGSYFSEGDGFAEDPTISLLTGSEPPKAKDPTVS
# Method in brief: as §1
# SPIC = target: T8, SPIC (Homo sapiens, UniProt Q8N5J4 1-248); details: protein: recombinant; tags: N-terminal GST; dsDNA, one strand shown
# T8 sequence: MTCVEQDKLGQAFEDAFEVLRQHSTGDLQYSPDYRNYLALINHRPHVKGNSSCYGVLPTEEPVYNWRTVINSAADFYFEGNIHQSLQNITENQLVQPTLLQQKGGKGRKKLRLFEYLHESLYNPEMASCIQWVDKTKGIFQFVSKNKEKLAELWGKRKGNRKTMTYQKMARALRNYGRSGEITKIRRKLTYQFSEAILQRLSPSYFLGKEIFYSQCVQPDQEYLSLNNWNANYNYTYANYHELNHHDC
# Method in brief: as §1
# ELF4 = ELF4 (Homo sapiens, UniProt Q99607 1-663); details: protein: recombinant; tags: N-terminal GST; dsDNA, one strand shown
# ELF4, sequence (Q99607 whole entry): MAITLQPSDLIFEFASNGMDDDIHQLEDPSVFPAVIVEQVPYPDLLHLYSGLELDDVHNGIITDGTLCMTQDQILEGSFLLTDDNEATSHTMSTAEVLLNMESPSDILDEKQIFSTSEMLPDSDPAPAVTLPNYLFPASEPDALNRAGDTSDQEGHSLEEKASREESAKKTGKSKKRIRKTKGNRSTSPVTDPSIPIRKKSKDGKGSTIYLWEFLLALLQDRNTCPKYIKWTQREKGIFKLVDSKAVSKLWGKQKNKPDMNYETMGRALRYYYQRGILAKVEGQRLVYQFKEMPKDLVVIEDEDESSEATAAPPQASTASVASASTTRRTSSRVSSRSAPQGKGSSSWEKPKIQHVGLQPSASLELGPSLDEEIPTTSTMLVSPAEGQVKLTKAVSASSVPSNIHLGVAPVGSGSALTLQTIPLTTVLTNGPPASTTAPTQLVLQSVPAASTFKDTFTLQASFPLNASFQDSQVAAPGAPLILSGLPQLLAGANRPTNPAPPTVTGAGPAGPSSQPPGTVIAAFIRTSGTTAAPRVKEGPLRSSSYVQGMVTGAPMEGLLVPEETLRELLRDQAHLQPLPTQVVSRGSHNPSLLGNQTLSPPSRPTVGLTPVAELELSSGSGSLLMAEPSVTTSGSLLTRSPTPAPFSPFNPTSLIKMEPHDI
# Method in brief: as §1
# ELK4 = target: T9, ELK4 (Homo sapiens, UniProt P28324-2 1-405); details: protein: recombinant; tags: N-terminal GST; dsDNA, one strand shown
# T9 sequence: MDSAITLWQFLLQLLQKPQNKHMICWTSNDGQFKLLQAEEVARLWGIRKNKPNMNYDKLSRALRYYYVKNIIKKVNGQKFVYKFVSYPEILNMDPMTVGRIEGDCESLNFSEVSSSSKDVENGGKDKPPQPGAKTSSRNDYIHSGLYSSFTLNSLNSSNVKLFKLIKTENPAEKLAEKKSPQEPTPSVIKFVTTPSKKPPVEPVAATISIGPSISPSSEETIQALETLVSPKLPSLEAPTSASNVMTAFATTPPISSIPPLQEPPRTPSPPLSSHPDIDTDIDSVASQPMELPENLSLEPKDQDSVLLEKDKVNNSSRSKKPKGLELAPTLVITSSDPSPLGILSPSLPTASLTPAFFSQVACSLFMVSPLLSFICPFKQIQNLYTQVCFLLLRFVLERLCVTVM
# Method in brief: as §1
# ETV2 = target: T10, ETV2 (Homo sapiens, UniProt O00321 1-342); details: protein: recombinant; tags: N-terminal GST; dsDNA, one strand shown
# T10 sequence: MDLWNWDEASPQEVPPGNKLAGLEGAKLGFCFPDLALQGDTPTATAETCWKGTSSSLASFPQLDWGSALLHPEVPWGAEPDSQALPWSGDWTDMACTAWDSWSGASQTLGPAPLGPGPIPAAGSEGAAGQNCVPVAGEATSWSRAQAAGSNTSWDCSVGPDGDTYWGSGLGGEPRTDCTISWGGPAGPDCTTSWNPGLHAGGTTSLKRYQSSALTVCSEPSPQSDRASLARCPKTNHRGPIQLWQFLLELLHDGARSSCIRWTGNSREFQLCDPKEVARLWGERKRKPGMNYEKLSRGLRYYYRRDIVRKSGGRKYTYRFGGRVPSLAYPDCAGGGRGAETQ
# Method in brief: as §1
# ELF3 = target: T11, ELF3 (Homo sapiens, UniProt P78545 1-371); details: protein: recombinant; tags: N-terminal GST; dsDNA, one strand shown
# T11 sequence: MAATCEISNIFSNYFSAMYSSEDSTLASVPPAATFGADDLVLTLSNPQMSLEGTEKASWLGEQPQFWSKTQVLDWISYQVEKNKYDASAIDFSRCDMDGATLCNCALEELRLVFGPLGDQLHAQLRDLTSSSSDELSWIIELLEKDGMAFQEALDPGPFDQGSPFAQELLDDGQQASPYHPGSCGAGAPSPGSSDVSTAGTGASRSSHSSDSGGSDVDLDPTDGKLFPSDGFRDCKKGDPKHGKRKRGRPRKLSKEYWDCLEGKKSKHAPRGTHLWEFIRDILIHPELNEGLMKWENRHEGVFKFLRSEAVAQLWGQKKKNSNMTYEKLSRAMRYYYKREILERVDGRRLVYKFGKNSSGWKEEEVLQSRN
# Method in brief: as §1
# CRX = CRX (Homo sapiens, UniProt O43186 1-299); details: protein: recombinant; tags: N-terminal GST; dsDNA, one strand shown
# CRX, sequence (O43186 whole entry): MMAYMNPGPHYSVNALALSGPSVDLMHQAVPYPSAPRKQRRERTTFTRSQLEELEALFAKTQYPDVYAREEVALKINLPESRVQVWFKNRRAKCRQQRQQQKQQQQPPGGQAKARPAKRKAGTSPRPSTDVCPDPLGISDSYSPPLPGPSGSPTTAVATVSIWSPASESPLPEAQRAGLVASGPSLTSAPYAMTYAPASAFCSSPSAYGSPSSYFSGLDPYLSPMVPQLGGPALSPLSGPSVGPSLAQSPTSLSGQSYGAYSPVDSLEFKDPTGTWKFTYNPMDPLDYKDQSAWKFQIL
# Method in brief: as §1
# ETV1 = ETV1 (Homo sapiens, UniProt P50549 1-477); details: protein: recombinant; tags: N-terminal GST; dsDNA, one strand shown
# ETV1, sequence (P50549 whole entry): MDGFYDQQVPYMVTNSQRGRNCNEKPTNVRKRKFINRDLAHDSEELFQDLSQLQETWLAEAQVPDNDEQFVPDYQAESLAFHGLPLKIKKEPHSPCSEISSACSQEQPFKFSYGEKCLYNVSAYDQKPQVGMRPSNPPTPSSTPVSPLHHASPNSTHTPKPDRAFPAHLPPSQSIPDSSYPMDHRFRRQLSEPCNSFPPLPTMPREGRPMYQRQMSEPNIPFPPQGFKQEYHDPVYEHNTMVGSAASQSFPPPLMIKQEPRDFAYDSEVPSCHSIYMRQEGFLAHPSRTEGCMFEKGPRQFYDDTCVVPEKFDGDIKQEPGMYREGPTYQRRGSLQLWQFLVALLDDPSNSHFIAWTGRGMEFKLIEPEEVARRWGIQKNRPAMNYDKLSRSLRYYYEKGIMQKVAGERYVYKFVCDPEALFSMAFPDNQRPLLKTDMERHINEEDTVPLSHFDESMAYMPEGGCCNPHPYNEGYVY
# Method in brief: as §1
sequence,measurement,setting,value
TTGTGG,binding signal,FLI1,"1.52 fold enrichment (6-mer frequency, TF over GST control)"
same,binding signal,ELK1,"1.36 fold enrichment (6-mer frequency, TF over GST control)"
same,binding signal,GABPA,"1.41 fold enrichment (6-mer frequency, TF over GST control)"
same,binding signal,ERG,"1.26 fold enrichment (6-mer frequency, TF over GST control)"
same,binding signal,ELF1,"1.34 fold enrichment (6-mer frequency, TF over GST control)"
same,binding signal,EHF,"1.3 fold enrichment (6-mer frequency, TF over GST control)"
same,binding signal,SPI1,"1.46 fold enrichment (6-mer frequency, TF over GST control)"
same,binding signal,SPIB,"1.29 fold enrichment (6-mer frequency, TF over GST control)"
same,binding signal,ELK3,"1.43 fold enrichment (6-mer frequency, TF over GST control)"
same,binding signal,FEV,"1.27 fold enrichment (6-mer frequency, TF over GST control)"
same,binding signal,ETV5,"1.41 fold enrichment (6-mer frequency, TF over GST control)"
same,binding signal,HSF1,"1.37 fold enrichment (6-mer frequency, TF over GST control)"
same,binding signal,SPIC,"1.44 fold enrichment (6-mer frequency, TF over GST control)"
same,binding signal,ELF4,"1.51 fold enrichment (6-mer frequency, TF over GST control)"
same,binding signal,ELK4,"1.35 fold enrichment (6-mer frequency, TF over GST control)"
same,binding signal,ETV2,"1.29 fold enrichment (6-mer frequency, TF over GST control)"
same,binding signal,ELF3,"1.34 fold enrichment (6-mer frequency, TF over GST control)"
same,binding signal,CRX,"1.46 fold enrichment (6-mer frequency, TF over GST control)"
same,binding signal,ETV1,"1.27 fold enrichment (6-mer frequency, TF over GST control)"
